Usually inhibition stands for the relative decrease from the control value, in per cent.

The values below come from ChEMBL document CHEMBL1961873, “Compounds: GSK PKIS; Assays: Nanosyn kinase panel” (2012).

Experiment [1] addresses T1, Serine/threonine-protein kinase Nek9 (Homo sapiens) (UniProt Q8TD19).
T1 sequence (whole entry): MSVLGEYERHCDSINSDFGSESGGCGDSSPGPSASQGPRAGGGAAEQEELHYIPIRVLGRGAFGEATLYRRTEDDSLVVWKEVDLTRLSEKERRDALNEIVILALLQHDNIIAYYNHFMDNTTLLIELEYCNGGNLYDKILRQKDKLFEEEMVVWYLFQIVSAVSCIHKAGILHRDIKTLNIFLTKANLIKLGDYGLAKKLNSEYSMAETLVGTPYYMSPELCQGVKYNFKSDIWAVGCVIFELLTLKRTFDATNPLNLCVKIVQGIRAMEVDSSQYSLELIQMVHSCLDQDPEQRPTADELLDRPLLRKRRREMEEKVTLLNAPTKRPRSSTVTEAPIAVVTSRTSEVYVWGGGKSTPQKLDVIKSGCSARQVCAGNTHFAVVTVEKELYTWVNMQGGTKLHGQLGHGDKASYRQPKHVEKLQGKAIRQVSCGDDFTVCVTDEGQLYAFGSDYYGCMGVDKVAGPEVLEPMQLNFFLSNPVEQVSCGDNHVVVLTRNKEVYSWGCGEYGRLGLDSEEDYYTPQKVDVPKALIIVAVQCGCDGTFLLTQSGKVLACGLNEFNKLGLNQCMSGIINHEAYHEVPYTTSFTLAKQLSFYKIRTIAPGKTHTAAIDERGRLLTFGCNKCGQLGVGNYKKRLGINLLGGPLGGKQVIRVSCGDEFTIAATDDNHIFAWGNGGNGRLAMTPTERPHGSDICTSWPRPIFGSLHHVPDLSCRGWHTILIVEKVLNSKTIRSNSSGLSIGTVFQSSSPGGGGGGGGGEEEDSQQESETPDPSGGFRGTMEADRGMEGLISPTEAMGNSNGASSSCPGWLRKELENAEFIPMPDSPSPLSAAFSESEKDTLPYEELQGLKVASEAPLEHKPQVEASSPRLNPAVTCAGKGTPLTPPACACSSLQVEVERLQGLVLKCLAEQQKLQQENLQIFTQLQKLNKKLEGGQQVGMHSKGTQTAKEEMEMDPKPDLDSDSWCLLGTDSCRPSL
As to conditions: at 1 µM.

The target in experiment [2] is Serine/threonine-protein kinase PLK1 (Homo sapiens) (UniProt P53350). The following applies: at 0.1 µM.
Chain of Serine/threonine-protein kinase PLK1 (Homo sapiens) (P53350 whole entry): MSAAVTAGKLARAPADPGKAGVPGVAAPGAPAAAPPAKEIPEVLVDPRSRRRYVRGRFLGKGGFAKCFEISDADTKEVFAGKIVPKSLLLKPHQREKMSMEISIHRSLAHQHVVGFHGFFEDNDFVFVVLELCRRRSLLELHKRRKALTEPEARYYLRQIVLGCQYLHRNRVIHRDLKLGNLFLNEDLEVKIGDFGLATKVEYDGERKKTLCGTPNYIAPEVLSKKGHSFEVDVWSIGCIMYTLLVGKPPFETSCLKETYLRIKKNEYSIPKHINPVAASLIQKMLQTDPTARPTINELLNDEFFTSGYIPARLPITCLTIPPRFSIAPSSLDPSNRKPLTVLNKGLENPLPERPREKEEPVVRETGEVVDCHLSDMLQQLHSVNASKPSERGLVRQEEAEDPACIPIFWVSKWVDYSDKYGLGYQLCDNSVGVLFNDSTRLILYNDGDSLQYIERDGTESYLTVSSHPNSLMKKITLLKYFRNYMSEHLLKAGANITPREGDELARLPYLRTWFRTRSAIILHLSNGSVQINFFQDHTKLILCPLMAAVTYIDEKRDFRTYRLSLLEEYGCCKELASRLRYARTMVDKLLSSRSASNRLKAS
Experiment [3] shares this target. As to conditions: at 1 µM.
Experiment [4] addresses T2, Dual specificity protein kinase TTK (Homo sapiens) (UniProt P33981).
T2 sequence (whole entry): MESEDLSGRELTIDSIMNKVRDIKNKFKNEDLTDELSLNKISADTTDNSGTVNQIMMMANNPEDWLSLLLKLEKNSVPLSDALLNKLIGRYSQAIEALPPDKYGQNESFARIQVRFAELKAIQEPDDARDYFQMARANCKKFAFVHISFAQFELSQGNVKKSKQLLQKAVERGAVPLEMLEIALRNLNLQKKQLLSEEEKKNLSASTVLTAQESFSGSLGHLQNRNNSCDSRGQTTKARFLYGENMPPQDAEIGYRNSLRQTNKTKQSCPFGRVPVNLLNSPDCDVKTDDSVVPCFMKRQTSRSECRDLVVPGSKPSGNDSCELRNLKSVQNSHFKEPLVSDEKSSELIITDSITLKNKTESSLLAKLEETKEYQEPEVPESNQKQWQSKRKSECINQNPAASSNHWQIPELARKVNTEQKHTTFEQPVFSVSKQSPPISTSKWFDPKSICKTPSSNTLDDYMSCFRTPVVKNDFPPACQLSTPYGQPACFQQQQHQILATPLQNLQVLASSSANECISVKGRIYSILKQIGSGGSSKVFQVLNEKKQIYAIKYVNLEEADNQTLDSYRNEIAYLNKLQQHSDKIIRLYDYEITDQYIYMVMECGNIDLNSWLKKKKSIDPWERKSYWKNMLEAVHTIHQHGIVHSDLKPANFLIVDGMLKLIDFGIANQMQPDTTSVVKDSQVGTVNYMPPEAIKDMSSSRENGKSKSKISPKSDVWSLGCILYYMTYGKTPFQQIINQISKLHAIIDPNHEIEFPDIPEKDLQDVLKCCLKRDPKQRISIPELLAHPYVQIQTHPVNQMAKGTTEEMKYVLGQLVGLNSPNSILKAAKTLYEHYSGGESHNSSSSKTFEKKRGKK
The following applies: at 0.1 µM.

Experiment [5] has as its system T3, Receptor-type tyrosine-protein kinase FLT3 (Homo sapiens), P36888 [D835Y].
T3 sequence (whole entry): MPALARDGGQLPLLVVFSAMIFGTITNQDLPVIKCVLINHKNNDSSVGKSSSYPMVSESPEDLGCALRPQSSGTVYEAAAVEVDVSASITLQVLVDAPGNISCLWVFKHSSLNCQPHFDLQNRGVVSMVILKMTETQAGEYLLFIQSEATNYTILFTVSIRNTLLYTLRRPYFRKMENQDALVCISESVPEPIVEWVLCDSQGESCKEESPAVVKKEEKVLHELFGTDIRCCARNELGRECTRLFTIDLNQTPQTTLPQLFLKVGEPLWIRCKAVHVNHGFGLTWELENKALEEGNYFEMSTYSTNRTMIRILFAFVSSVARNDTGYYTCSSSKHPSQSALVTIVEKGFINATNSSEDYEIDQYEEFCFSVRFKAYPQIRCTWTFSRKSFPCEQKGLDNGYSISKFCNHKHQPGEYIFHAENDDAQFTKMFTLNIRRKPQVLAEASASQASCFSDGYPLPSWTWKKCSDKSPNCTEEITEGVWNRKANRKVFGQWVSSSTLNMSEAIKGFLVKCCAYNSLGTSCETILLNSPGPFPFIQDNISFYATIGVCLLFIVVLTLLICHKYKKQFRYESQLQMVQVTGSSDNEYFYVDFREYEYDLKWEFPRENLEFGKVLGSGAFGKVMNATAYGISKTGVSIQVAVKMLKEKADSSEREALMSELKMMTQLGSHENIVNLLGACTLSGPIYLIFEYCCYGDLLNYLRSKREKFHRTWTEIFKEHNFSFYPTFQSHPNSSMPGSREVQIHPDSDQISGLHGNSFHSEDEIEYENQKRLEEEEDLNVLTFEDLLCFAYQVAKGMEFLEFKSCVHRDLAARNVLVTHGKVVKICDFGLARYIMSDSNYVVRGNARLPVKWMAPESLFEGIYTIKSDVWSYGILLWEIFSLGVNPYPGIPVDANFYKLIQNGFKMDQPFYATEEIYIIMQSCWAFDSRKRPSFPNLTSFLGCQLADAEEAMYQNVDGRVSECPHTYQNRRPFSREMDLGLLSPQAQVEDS
As to conditions: at 1 µM.

The target in experiment [6] is Vascular endothelial growth factor receptor 3 (Homo sapiens) (UniProt P35916). As to conditions: at 0.1 µM.
Chain of Vascular endothelial growth factor receptor 3 (Homo sapiens) (P35916 whole entry): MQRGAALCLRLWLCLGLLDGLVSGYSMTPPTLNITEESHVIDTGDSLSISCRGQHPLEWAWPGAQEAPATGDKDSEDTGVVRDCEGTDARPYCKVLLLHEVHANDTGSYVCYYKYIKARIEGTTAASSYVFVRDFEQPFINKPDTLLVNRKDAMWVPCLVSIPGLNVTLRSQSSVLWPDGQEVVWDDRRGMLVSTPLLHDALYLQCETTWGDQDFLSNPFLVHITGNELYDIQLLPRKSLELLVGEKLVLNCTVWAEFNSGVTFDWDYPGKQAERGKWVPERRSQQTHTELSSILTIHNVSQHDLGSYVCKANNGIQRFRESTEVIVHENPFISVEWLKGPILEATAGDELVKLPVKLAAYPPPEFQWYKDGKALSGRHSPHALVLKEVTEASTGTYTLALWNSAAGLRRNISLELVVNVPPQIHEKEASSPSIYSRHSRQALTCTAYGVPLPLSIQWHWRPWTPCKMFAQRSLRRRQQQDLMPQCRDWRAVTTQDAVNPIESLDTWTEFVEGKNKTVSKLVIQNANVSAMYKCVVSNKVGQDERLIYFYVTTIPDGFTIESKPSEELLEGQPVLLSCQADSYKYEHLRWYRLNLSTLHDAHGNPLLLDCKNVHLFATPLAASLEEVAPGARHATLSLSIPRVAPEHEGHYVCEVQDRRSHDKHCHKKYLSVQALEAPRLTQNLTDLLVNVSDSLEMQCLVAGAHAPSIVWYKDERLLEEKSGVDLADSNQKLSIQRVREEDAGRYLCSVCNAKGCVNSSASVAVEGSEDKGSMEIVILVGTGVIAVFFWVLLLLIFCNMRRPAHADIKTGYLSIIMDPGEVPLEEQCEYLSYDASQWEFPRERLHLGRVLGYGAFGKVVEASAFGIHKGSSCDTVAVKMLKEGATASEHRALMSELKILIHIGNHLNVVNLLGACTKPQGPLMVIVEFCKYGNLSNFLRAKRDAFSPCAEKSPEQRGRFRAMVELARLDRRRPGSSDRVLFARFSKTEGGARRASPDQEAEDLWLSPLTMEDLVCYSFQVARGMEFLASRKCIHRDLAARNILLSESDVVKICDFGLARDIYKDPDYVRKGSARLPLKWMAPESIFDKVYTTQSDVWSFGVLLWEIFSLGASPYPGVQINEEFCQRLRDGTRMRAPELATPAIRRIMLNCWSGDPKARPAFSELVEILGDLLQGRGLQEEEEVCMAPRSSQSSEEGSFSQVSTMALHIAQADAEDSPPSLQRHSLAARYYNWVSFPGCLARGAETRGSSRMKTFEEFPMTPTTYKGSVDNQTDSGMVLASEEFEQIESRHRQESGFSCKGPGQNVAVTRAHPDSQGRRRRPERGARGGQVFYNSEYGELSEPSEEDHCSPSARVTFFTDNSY
Experiment [7] has as its target Macrophage colony-stimulating factor 1 receptor (Homo sapiens) (UniProt P07333). The following applies: at 0.1 µM.
Experiment [8] has the same target. The following applies: at 1 µM.
In experiment [9] the target is Tyrosine-protein kinase Fyn (Homo sapiens) (UniProt P06241). As to conditions: at 0.1 µM.
For experiment [10] the target is unchanged. As to conditions: at 1 µM.
Experiment [11] concerns the target Tyrosine-protein kinase HCK (Homo sapiens) (UniProt P08631). The following applies: at 0.1 µM.
For experiment [12] the target is unchanged. The following applies: at 1 µM.
In experiment [13] the target is Insulin-like growth factor 1 receptor (Homo sapiens) (UniProt P08069). The following applies: at 0.1 µM.
For experiment [14] the target is unchanged. As to conditions: at 1 µM.
Experiment [15] concerns the target Insulin receptor (Homo sapiens) (UniProt P06213). As to conditions: at 0.1 µM.
Experiment [16] has the same target. The following applies: at 1 µM.
The target in experiment [17] is Insulin receptor-related protein (Homo sapiens) (UniProt P14616). As to conditions: at 0.1 µM.
Chain of Insulin receptor-related protein (Homo sapiens) (P14616 27-742 limits assumed): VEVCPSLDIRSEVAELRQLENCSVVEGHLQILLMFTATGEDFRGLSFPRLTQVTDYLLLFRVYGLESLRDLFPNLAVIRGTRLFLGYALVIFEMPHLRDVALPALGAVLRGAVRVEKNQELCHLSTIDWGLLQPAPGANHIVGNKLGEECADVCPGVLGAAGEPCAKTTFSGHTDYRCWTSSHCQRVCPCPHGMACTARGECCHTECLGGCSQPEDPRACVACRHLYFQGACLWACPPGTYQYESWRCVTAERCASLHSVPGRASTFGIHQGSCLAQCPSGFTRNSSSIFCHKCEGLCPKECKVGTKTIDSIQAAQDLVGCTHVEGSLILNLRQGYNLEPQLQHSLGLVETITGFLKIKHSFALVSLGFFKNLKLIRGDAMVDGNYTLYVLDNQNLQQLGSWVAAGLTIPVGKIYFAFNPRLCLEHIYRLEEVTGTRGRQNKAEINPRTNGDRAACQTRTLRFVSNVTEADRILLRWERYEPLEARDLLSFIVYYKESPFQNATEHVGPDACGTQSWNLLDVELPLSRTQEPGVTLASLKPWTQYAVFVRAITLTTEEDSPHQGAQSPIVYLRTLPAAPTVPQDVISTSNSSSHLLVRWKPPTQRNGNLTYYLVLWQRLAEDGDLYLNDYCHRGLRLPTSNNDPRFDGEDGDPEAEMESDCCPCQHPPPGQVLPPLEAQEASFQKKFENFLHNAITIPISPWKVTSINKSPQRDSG
Chain of Insulin receptor-related protein (Homo sapiens) (P14616 747-1297 limits assumed): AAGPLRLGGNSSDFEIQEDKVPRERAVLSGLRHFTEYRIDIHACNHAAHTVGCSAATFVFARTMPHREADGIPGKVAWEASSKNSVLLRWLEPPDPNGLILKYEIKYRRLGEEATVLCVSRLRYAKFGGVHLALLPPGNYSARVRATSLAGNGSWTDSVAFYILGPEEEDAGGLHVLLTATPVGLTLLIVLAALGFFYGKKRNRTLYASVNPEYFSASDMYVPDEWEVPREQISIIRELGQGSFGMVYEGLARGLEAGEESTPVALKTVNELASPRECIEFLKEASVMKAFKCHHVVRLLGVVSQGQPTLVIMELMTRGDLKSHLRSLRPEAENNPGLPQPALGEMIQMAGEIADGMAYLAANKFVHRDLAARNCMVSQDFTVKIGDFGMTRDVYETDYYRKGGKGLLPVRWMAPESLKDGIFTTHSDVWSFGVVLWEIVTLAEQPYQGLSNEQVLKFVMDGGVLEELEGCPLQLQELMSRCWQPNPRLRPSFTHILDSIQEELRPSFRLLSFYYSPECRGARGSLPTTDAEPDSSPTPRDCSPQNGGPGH
Experiment [18] has the same target. As to conditions: at 1 µM.
Experiment [19] has as its target T4, Tyrosine-protein kinase ITK/TSK (Homo sapiens) (UniProt Q08881).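 Further: mean percent inhibition of ITK from the GSK PKIS screen.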
T4 sequence (whole entry): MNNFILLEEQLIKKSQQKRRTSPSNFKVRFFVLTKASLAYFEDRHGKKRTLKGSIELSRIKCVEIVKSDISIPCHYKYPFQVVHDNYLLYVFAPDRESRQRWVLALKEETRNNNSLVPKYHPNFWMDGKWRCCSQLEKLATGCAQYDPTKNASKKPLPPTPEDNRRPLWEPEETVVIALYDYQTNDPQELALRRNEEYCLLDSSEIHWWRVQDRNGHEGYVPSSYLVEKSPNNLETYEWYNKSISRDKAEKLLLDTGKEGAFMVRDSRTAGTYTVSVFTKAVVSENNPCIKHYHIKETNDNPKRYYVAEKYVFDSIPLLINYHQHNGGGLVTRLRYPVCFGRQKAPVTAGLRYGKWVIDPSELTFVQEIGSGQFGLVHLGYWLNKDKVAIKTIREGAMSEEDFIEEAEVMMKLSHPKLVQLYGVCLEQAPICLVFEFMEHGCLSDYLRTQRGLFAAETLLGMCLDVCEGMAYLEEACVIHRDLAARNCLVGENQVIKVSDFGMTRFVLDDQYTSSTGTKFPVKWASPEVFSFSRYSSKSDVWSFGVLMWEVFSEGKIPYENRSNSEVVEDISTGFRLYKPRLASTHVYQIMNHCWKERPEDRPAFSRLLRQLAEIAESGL
The following applies: at 0.1 µM.

Experiment [20] deals with Vascular endothelial growth factor receptor 3 (Homo sapiens) (UniProt P35916). The following applies: at 1 µM.

Chain of Macrophage colony-stimulating factor 1 receptor (Homo sapiens) (P07333 whole entry): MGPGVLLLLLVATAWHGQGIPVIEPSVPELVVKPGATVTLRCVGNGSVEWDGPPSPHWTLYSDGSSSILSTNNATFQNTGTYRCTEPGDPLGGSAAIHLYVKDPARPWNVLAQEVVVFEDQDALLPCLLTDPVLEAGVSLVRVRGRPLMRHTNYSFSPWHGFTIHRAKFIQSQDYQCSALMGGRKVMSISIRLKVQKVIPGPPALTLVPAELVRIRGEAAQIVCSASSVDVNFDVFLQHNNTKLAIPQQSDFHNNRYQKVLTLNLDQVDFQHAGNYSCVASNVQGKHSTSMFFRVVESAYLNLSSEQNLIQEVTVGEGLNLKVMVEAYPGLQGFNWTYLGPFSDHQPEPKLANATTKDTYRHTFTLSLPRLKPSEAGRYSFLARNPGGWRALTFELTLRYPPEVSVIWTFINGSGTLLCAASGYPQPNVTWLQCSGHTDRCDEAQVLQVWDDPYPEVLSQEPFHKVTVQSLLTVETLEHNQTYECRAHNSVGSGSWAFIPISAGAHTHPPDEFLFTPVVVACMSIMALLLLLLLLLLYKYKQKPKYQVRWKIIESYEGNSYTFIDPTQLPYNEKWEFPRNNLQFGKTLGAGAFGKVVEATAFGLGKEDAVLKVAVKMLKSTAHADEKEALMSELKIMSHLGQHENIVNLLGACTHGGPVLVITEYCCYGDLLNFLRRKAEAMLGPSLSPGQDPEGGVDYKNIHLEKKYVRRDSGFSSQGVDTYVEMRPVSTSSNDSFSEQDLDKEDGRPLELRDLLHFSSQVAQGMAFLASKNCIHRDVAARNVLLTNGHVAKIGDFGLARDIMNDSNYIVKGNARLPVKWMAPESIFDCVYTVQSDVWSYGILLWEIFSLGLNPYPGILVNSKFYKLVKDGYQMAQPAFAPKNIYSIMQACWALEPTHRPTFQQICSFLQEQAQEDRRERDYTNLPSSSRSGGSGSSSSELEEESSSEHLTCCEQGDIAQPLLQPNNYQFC
Chain of Tyrosine-protein kinase HCK (Homo sapiens) (P08631 2-526 limits assumed): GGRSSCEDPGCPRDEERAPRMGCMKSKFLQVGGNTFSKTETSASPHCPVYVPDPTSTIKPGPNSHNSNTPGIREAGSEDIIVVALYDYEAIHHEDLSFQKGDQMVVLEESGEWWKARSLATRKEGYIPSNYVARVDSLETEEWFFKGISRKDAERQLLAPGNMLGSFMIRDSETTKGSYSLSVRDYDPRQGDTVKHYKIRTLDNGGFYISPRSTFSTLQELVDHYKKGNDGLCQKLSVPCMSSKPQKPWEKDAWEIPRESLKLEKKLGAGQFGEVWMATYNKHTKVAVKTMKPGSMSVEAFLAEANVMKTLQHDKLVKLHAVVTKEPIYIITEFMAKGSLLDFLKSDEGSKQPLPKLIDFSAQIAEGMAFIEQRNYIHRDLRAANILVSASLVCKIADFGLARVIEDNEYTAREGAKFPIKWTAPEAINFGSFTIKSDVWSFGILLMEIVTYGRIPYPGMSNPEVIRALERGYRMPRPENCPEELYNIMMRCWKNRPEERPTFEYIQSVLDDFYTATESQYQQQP

Turning to `C#Cc1cccc(Nc2ncnc3ccc(OCCCCNCCS(C)(=O)=O)cc23)c1`, the inhibition in experiment [1] was 10.2%; in experiment [2] it was 2.94%; in experiment [3], 2.68%; in experiment [4] it was 9.49%; in experiment [5], 1.41%; in experiment [6], -5.89%. The inhibition is 4.11% in experiment [7]; 2.93% in [8]; -1.92% in experiment [9]; 2.18% in [10]; 11.1% in experiment [11]; 20.5% in experiment [12]. The inhibition in experiment [13] is -0.58%; in experiment [14], -2.48%; in [15], 8.82%; in experiment [16] it was 4.34%; in [17], 2.65%; in experiment [18] it was 2.49%. For the same compound, in experiment [19], the inhibition is -1.95%.
In the case of `c1ccc(-c2n[nH]cc2-c2ccnc(-c3ccc(OCCN4CCOCC4)cc3)c2)nc1`, the inhibition was -1.38% in [2]; -1.28% in [3]; -2.01% in [4]; 1.73% in experiment [5]; -0.95% in experiment [6]; 8.44% in experiment [20]. Moreover, the inhibition is 2.4% in [7]; 8.98% in [8]; -0.84% in [9]; 4.24% in [10]; 1.69% in experiment [11]; 4.55% in experiment [12]. For the same compound, the inhibition was -2.45% in [13]; -2.14% in experiment [14]; -2.85% in [15]; -1.85% in experiment [16]; -0.78% in [17]; -0.34% in experiment [18]. In addition, the inhibition in experiment [19] was 5.52%.
In the case of `C[C@@H](Oc1cc(-n2cnc3ccc(OC4CCN(C)CC4)cc32)sc1C(N)=O)c1ccccc1Cl`, the inhibition is 97.2% in experiment [1]; 6.06% in experiment [4]; 12.2% in [5]; -3.01% in [6]; 13.8% in [20]; 3.34% in experiment [7]. Besides, the inhibition is 16.3% in experiment [8]; -3.18% in [9]; -4.42% in experiment [10]; 6.15% in experiment [11]; 13% in experiment [12]; -9.14% in experiment [13]. Also, the inhibition in [14] is 0.05%; in [15], 10.4%; in [16], -1.99%; in [17], 2.49%; in experiment [18], 3.03%; in [19], -2.4%.
